Shown are actives, neighbours in structure and some others; about 3.5% of the full set was active somewhere.
MITF primary = MITF inhibitors, primary screen, biochemical, AlphaScreen, human; actives 0.91% (n = 650,000); AlphaScreen MITF homodimerization, bead proximity signal; inhibition, % at 2.6 µM; in the data active means inhibition above about 50%
TEAD-YAP inh = TEAD-YAP interaction inhibition, primary screen, TEAD-YAP interaction inhibitor project, luminescence, HEK-TIYL cells | TEAD-Gal4/YAP UAS-luciferase luminescence | inhibition, % at 9.12 µM | actives 1.4% (n = 640,000) | AID 1259422, 2018; in the data active means inhibition above about 32%
GPR151 ag = activators of human GPR151, primary screen, cell-based, PathHunter beta-arrestin, luminescence; activation, % at 11.2 µM; actives 1% (n = 650,000); PathHunter beta-arrestin GPR151 cells; AID 1508602, 2020; in the data active means activation above about 4.9%
FBW7 act = FBW7 E3 ligase activators, primary screen, biochemical, AlphaScreen, human. AlphaScreen FBW7–phospho-cyclin E peptide binding, activator screen. normalized activity (activation), % at 26.1 µM. actives 0.13% (n = 650,000). AID 1259310, 2017; in the data active means normalized activity above about 1.9%;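 further: purified mutant Fbw7 with reduced substrate affinity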
Target sequence (Q969H0 whole entry, looked up): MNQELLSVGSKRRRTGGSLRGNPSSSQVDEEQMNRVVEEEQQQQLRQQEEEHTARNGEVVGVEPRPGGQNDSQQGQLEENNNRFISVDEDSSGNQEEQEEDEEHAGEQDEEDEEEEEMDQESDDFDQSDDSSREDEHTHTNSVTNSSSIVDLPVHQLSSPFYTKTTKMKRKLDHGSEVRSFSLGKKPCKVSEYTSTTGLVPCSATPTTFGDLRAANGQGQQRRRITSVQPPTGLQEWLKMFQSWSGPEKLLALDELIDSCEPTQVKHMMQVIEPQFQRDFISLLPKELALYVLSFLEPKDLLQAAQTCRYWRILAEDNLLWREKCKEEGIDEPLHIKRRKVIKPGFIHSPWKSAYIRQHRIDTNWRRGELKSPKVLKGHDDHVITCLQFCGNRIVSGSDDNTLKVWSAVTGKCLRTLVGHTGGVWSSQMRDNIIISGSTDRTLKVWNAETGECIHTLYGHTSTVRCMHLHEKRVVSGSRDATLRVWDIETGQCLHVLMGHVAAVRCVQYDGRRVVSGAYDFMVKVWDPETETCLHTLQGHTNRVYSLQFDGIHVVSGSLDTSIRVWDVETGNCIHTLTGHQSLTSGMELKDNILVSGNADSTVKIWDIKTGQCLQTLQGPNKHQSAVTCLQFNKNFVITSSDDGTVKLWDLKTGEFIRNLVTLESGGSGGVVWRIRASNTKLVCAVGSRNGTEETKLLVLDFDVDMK
MITF inh conf = MITF inhibitors, retest of hits, confirmation, biochemical, AlphaScreen, triplicate; shares compounds with MITF primary; AlphaScreen MITF homodimerization, biotin/His-MITF beads; inhibition, % at 2.6 µM; actives 16% (n = 4,700); AID 1259372, 2018;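 active means inhibition above a cutoff derived from the DMSO control wells, cut at about 28% in these data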;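 further: inhibitors lower the bead chemiluminescence by keeping MITF from dimerizing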
AlphaScreen DR = AlphaScreen optical interference compounds, dose response, counter-screen, biochemical, HTS; shares compounds with MITF primary; IC50, µM; actives 6% (n = 480); AID 1259373, 2018; AlphaScreen optical interference counterscreen, cell-free; call rule not given here
AS interf ctr = AlphaScreen optical interference compounds, counter-screen for MITF inhibitor project, biochemical, triplicate. LysRS AlphaScreen counterscreen, signal interference. inhibition, % at 2.6 µM. shares compounds with MITF primary. actives 7.6% (n = 4,700). AID 1259376, 2018;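 active means inhibition above a cutoff derived from the DMSO control wells, cut at about 30% in these data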
Numbers stand for hits; i = inactive; nt = no result given.

SMILES	MITF primary	TEAD-YAP inh	GPR151 ag	FBW7 act	MITF inh conf	AS interf ctr	others
COc1ccc(CN2CCN(C(=O)c3cc(OC)c(OC)c(OC)c3)CC2)cc1Br	52.0	i	i	i	i	i
C=CCn1c(SCC(=O)NCc2ccc3c(c2)OCO3)nc2sc3c(c2c1=O)CCC3	i	i	i	i	nt	nt
Cn1c(SCc2cc(=O)n3c(n2)sc2ccccc23)nnc1C(F)(F)F	60	i	i	i	79	i	AlphaScreen DR=i
CC(C)CC(=O)N1CCN(Cc2ccncc2)CC1	65	i	i	i	i	i
CN1C(=O)N(C)C(c2ccccc2Cl)C2=C1CC(C)(C)CC2=O (stereo not given)	i	i	i	i	nt	nt
O=C(c1ccncc1)N1CCN(Cc2ccccc2F)CC1	78.4	i	i	i	i	i
CC1CCN(Cc2nc3c(c(=O)n(C)c(=O)n3C)n2Cc2ccc(F)cc2)CC1	51	i	i	i	i	i
CN(CCc1ccccn1)Cc1cccc(Cl)c1	51	i	i	i	i	i
N#Cc1ccc(OCC(=O)c2ccc3ccccc3c2)cc1	i	i	i	i	nt	nt
Cc1cc2ncn(Cc3noc(-c4ccco4)n3)c2cc1C	55	i	i	i	33	i	AlphaScreen DR=i
CCCCCC(O)(CCCCC)C(=O)NN1CCCCC1	72	i	i	i	i	i
CN(C(=O)c1cccs1)C(Cc1ccccc1)C1CCN(C(=O)c2ccn(C)n2)CC1 (stereo not given)	74	i	i	i	i	i
COc1ccccc1/C(C)=N/Nc1nc2ccccc2[nH]1	i	i	i	i	nt	nt
COC(=O)c1sc(NC(=O)CSc2ncccc2-c2nc3ccccc3[nH]2)nc1C	i	i	i	i	nt	nt
Cc1cc(=O)n(C)c(=O)n1CCCNC(C)c1ccccc1 (stereo not given)	84	i	i	i	i	i
Cc1ccc(-c2cc(C(F)(F)F)n3ncc(C(=O)NCCCN4CCOCC4)c3n2)cc1	i	i	i	i	nt	nt
COc1ccc(S(=O)(=O)N2CCn3cccc3C2c2ccccc2F)cc1C (stereo not given)	58	i	i	i	i	i
Nc1cc(Cl)c([N+](=O)[O-])cc1COc1ccccc1	i	i	i	i	nt	nt
O=C(Nc1ccc2c(c1)N(C(=O)c1ccco1)CC2)c1cccs1	i	i	i	i	nt	nt
CCOc1ccccc1N1CCN(C(=O)C2CCN(Cc3cccs3)CC2)CC1	51	i	i	i	i	i
Cc1ccc(C2=NC(C3=NCCCCC3)C(=O)O2)cc1 (stereo not given)	i	i	i	i	nt	nt
COc1cccc(C(=O)N/N=C(\C)CC(=O)Nc2ccc(Br)cc2)c1	i	i	i	i	nt	nt
O=C(c1cc(-c2ccc(Cl)cc2)nc2ccccc12)N1CCOCC1	i	i	i	i	nt	nt
O=C(CC(NCc1ccccn1)C(=O)O)Nc1ccc(F)cc1 (stereo not given)	108	i	i	i	102	100
CC(O)C(=O)N/N=C/C=C/c1ccc([N+](=O)[O-])o1 (stereo not given)	55	i	i	i	71	i	AlphaScreen DR=i
SMILES	MITF primary	TEAD-YAP inh	GPR151 ag	FBW7 act	MITF inh conf	AS interf ctr	others
O=c1c(Sc2nnc(-c3ccccc3)n2C2CCCCC2)c(Br)cnn1-c1ccccc1	i	i	i	i	nt	nt
CCN(CC(=O)Nc1ccccc1OC)CC(=O)Nc1ccccc1-c1ccccc1	82	44	i	i	i	i
O=C(CSc1nc2ccccc2c(=O)n1CCC(=O)N1CCN(c2ccccc2)CC1)NC1CCCCC1	i	i	i	i	nt	nt
Clc1ccc(CN2CCN(CC3CC4C=CC3C4)CC2)cc1 (stereo not given)	i	i	i	i	nt	nt
COc1ccc2nc(N3CCC(NCC(C)C)CC3)nc(C)c2c1	i	i	i	i	nt	nt
COc1ccc(CN2CCN(Cc3ccccn3)CC2)cc1Br	68	i	i	i	i	i
Cc1ccc(NC(=O)c2cc3ccccc3o2)c(Br)c1	i	i	i	i	nt	nt
O=C(CSc1ncccn1)Nc1nc(=O)c2ccccc2s1	i	i	i	i	nt	nt
C[C@H]1Cc2c(-c3ccccc3)nc3c(c2CO1)CN(C(=O)Cc1cccs1)CC3	i	nt	i	i	nt	nt
Cc1cccc(C(=O)Nc2ccc(F)c(Cl)c2)c1[N+](=O)[O-]	i	i	i	i	nt	nt
CC(=O)NC1=NC(=O)/C(=C\c2ccc(Br)o2)S1	77	i	i	i	67	i	AlphaScreen DR=i
CC1(C)CC(=O)C2=C(C1)N(c1ccc(Br)cc1)C(N)=C(C#N)C2c1ccc(C(C)(C)C)s1 (stereo not given)	52.2	i	i	i	i	i
COc1cccc(CN2CCN(C(=O)c3ccncc3)CC2)c1OC	83.0	i	i	i	i	i
C=CCN(CC=C)CCCOc1ccc(C)cc1OC	55	i	i	i	i	i
Cc1csc(CN(C)C(=O)CC2C(=O)NCCN2CCC(C)C)n1 (stereo not given)	i	i	i	i	nt	nt
Cc1ccc(OCC(=O)N2CC3(C)CC2CC(C)(C)C3)c([N+](=O)[O-])n1 (stereo not given)	51.5	i	i	i	i	i
CC1CN(Cc2ccc(C(F)(F)F)cc2)CC(C)O1 (stereo not given)	55.2	i	i	i	i	i
C=CCNCC(O)COc1cc(Cl)ccc1Cl (stereo not given)	53	i	i	i	i	i
COc1cccc(-c2nc(-c3ccccc3)no2)c1	i	i	i	i	nt	nt
CCOC(=O)CNC(=O)c1ccc(OC)c(I)c1	i	i	i	i	nt	nt
COc1ccc(S(=O)(=O)N2CCCCC2C(=O)O)cc1 (stereo not given)	68	i	i	i	i	i
Cc1ccc(-c2c(NCCN3CCCCC3C)c(=O)c2=O)cc1C (stereo not given)	i	i	i	i	nt	nt
COc1ccc2oc(=O)c(-c3nnc(-c4ccc(Cl)cc4)o3)cc2c1	84	i	i	i	i	i
CCCCSc1nnc2c(n1)OC(c1ccc(Cl)cc1)Nc1ccccc1-2 (stereo not given)	i	i	i	i	nt	nt
O=C(NCCCO)/C(=C\C=C\c1ccccc1)NC(=O)c1ccc(Br)cc1	i	i	i	i	nt	nt
Cc1ccccc1CN1CCN2C(=O)[C@@H](CC(C)C)NC(=O)[C@H]2C1	i	i	i	i	nt	nt

Source: PubChem
